Unmarked numbers belong to inactive results. Entries that show only a call come without a potency. For some of these results: Potency and affinity values are given separately. Active and inactive are the calls of the source. Unless noted, how the calls were made is not given here.
How the values were obtained:
[1] = antimalarial activity against Dd2 strain (AID 2302;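 active means growth inhibition above 50% at the single 2 µM test dose, taken to imply half-maximal potency below 2 µM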); conditions: P. falciparum Dd2 in RBCs, LDH growth readout, 72 h; at 2 µM; active compounds read high
[2] = HepG2 cytotoxicity, primary screen, cytotoxicity control for P. falciparum antimalarial project, cell-based, ATP luminescence (AID 2303;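 active means inhibition above 50%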); conditions: HepG2 viability, 24-48 h, at 10 µM, active compounds read high
[3] = biological target: L-lactate dehydrogenase (Plasmodium falciparum (isolate CDC / Honduras)) (UniProt Q27743); assay: PfLDH activity inhibition – cell lysate, 3D7 strain, counter-screen for P. falciparum growth inhibition project (AID 2304); conditions: P. falciparum 3D7 crude extract, LDH APAD/NBT absorbance; at 2 µM; active compounds read high
Chain of L-lactate dehydrogenase (Plasmodium falciparum (isolate CDC / Honduras)) (Q27743 whole entry, looked up): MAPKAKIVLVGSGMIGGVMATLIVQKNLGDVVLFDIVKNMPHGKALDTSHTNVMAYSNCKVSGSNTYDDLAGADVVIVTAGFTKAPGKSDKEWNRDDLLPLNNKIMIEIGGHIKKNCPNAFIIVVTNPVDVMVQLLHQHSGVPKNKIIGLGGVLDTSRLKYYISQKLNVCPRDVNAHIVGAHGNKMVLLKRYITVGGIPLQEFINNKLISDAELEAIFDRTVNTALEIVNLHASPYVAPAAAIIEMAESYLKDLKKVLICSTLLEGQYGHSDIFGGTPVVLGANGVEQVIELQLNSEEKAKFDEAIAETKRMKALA

[4] = inhibition of 3D7 malaria parasite growth – strain 3D7 (AID 2306); conditions: P. falciparum 3D7 erythrocytic growth, LDH absorbance, 72 h; at 2 µM; active compounds read high
[5] = biological target: Calcium-dependent protein kinase 1 (Plasmodium falciparum (isolate 3D7)) (UniProt P62344); assay: PfCDPK1 kinase inhibitors, biochemical, TCAMS library (AID 1159585; cut-off not given, nearly all actives have IC50 up to about 0.98 µM;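 further: inhibitors leave more ATP so luminescence rises with inhibition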); conditions: recombinant PfCDPK1, Kinase-Glo ATP depletion luminescence
Chain of Calcium-dependent protein kinase 1 (Plasmodium falciparum (isolate 3D7)) (P62344 whole entry, looked up): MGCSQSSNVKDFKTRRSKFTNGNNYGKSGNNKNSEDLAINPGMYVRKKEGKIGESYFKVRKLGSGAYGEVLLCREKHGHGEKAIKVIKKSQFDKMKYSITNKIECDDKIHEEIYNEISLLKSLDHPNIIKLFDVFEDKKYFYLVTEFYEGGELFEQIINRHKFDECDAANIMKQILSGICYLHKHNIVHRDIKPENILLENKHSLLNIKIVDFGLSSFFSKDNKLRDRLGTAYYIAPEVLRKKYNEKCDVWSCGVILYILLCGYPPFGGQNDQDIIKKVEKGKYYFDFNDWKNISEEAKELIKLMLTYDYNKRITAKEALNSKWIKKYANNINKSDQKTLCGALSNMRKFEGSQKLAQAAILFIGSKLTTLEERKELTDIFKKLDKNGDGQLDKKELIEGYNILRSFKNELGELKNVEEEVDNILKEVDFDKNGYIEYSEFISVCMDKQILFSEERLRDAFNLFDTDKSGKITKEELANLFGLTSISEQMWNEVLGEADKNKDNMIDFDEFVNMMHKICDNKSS

[6] = biological target: Plasmodium falciparum protein kinase 6 (PK6, PF3D7_1337100) (UniProt Q8IDW1); assay: PfPK6 kinase inhibitors, biochemical, TCAMS library (AID 1159586); conditions: recombinant PfPK6, Kinase-Glo ATP depletion luminescence
Chain of Plasmodium falciparum protein kinase 6 (PK6, PF3D7_1337100) (Q8IDW1 1-305): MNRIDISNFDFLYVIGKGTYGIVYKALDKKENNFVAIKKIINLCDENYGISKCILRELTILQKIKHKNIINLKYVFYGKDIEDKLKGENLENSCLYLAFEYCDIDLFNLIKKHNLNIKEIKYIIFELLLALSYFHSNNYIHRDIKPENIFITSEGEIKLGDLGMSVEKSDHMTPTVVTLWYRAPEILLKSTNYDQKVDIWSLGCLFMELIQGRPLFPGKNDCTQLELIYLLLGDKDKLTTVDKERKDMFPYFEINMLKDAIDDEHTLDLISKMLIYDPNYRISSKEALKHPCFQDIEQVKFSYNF

[7] = biological target: Protein kinase 7 (PK7), Plasmodium falciparum 3D7 (PF3D7_0213400) (UniProt Q7YTF7); assay: inhibition of Plasmodium PK7 catalytic activity – biochemical, TCAMS antimalarial set, Kinase-Glo luminescence (AID 1159587); conditions: recombinant PfPK7, Kinase-Glo ATP depletion luminescence
Chain of Protein kinase 7 (PK7), Plasmodium falciparum 3D7 (PF3D7_0213400) (Q7YTF7 1-343): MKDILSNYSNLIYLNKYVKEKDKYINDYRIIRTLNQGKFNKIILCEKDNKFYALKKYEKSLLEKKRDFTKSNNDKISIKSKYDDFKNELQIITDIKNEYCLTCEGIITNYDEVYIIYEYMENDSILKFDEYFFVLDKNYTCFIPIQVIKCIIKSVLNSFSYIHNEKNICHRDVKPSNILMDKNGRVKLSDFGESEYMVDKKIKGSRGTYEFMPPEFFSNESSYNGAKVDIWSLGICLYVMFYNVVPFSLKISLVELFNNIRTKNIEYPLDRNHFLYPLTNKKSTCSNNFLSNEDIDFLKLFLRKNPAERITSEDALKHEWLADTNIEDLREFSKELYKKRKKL

[8] = biological target: Calcium-dependent protein kinase 4 (Plasmodium falciparum (isolate 3D7)) (UniProt Q8IBS5); assay: PfCDPK4 kinase inhibitors, biochemical, TCAMS library (AID 1159588; cut-off not given, nearly all actives have IC50 up to about 0.91 µM); conditions: recombinant PfCDPK4, Kinase-Glo ATP depletion luminescence
Chain of Calcium-dependent protein kinase 4 (Plasmodium falciparum (isolate 3D7)) (Q8IBS5 whole entry, looked up): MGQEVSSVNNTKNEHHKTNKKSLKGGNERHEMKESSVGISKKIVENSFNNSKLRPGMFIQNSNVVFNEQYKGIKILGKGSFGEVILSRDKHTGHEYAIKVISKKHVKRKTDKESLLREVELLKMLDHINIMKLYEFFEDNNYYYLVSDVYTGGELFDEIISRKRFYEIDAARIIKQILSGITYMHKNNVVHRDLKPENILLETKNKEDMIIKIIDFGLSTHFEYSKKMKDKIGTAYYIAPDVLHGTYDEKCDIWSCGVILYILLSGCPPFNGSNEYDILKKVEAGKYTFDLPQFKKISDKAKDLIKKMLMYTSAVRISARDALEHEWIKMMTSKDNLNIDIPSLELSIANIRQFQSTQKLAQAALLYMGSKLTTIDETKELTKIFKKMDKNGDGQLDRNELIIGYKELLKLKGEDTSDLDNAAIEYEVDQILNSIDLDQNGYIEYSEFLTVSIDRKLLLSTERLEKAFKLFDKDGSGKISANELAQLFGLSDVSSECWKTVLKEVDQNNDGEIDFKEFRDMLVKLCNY

Structure (SMILES) | growth inhibition [1] | inhibition [2] | inhibition [3] [%] | growth inhibition [4] | outcome [5] | outcome [6] | outcome [7] | outcome [8]
CN(C)CCC(O)(c1ccc(Br)cc1)c1cccnc1 (stereo not given) | 1% | 22% | 5 | 96% (active) | inactive | inactive | inactive | inactive
Nc1ncc(Cc2ccc3c(ccc4ccccc43)c2)c(N)n1 | 3% | 9% | -5 | 97% (active) | inactive | inactive | inactive | inactive
Cc1cc2c(NC(=O)NC3CCN(CCc4cccc(Cl)c4)CC3)cccc2cn1 | 27% | 12% | -5 | 100% (active) | inactive | inactive | inactive | inactive
Cc1ccc(O)c(Nc2c3c(c(C#N)c4nc5ccccc5n24)CCC3)c1 | 2% | 7% | -3 | 85% (active) | inactive | inactive | inactive | inactive
Cc1cc(=O)c(-c2ccc(Oc3ccc(Cl)cc3Cl)cc2)c(C)[nH]1 | 73% (active) | -1% | -2 | 93% (active) | inactive | inactive | inactive | inactive
CC(NC(=O)c1ccc(O)c(-c2ccc(Cl)c(Cl)c2)c1)C(=O)NCCN1CCCC1 (stereo not given) | 9% | -5% | -2 | 99% (active) | inactive | inactive | inactive | inactive
Cc1ccc(NC(=O)c2nc(N3CCN(c4ccncc4)CC3)ccc2Cl)cc1F | 57% (active) | 51% (active) | -5 | 100% (active) | inactive | inactive | inactive | inactive
NCC1CCCN1Cc1cccc(-c2ccc(-c3nc4ccc(C(F)(F)F)cc4[nH]3)cc2)c1 (stereo not given) | 95% (active) | 20% | 0 | 100% (active) | inactive | inactive | inactive | inactive
CN(C)S(=O)(=O)c1ccc(N2CCN(CCC3(c4cccc(F)c4)CCN(C(=O)C(C)(C)C)CC3)CC2)c2nonc12 | 85% (active) | 8% | -1 | 91% (active) | inactive | inactive | inactive | inactive
CCOC(=O)C1=C(C)N=c2sc(=Cc3cc(Cl)ccc3O)c(=O)n2C1c1ccc(OC)cc1 (stereo not given) | 65% (active) | -6% | -3 | 99% (active) | inactive | inactive | inactive | inactive
Cc1cc(NN=Cc2cccc([N+](=O)[O-])c2)c2ccc(F)cc2n1 | 98% (active) | -18% | -8 | 101% (active) | inactive | inactive | inactive | inactive
FC(F)(F)c1cnc(Sc2nnc(-c3ccncc3)o2)c(Cl)c1 | 96% (active) | 10% | 1 | 96% (active) | inactive | inactive | inactive | inactive
CCCCCN1CCCC(CNS(=O)(=O)c2cccc(C(=O)Nc3ccc(C(F)(F)F)cc3)c2)C1 (stereo not given) | 2% | 27% | 4 | 96% (active) | inactive | inactive | inactive | inactive
CCOc1cc(N)c2nc3ccc([N+](=O)[O-])cc3cc2c1 | 78% (active) | 73% (active) | 7 | 100% (active) | inactive | inactive | inactive | inactive
COc1cc(-c2nc3c4ccccc4c4ccccc4c3[nH]2)cc(OC)c1OC | 10% | 4% | 5 | 90% (active) | inactive | inactive | inactive | inactive
CNc1ccc(CNCc2ccc(-c3ccc(-c4nc5c(C)cccc5[nH]4)cc3)cc2)cc1 | 92% (active) | 35% | -8 | 100% (active) | inactive | inactive | inactive | inactive
COc1ccccc1-n1c(-c2ccc3ccccc3c2)csc1=NC(=O)c1ccccc1 | 79% (active) | -6% | -1 | 93% (active) | inactive | inactive | inactive | inactive
Cc1nc2ccccc2c(=O)n1N=Cc1ccccc1[N+](=O)[O-] | 26% | -8% | 3 | 94% (active) | inactive | inactive | inactive | inactive
CC(=O)Nc1ncc(C(=O)Nc2cccc(-c3ccc(-c4nc5ccc(C(F)(F)F)cc5[nH]4)cc3)c2)s1 | 94% (active) | 83% (active) | -4 | 101% (active) | inactive | inactive | inactive | inactive
Cc1nn(-c2ccnc3cc(Cl)ccc23)c(C)c1C(=O)NCc1cc(Cl)cc(Cl)c1 | 53% (active) | -10% | -1 | 97% (active) | inactive | inactive | inactive | inactive

Reference: PubChem BioAssay
